Hits are enriched below; roughly 5% of the tested compounds scored in any of these assays.
USP7 block – inhibitors of human USP7 deubiquitinase. Q93009. purified USP7, Ub-rhodamine cleavage fluorescence. inhibition, % at 20 µM. 0.3% of 47,000 active. AID 1645854
USP10 block – inhibitors of human USP10 deubiquitinase | 1.1% of 47,000 active | Q14694 | inhibition, % at 20 µM | purified USP10, Ub-rhodamine fluorescence, 60 min
USP8 block – blocks human USP8 ubiquitin-rhodamine cleavage. P40818. purified USP8, Ub-rhodamine cleavage fluorescence, 30 min. inhibition, % at 20 µM. 4.2% of 47,000 active
UCHL1 inh – inhibitors of human UCHL1 deubiquitinase. AID 1645859. 0.2% of 47,000 active. purified UCHL1, Ub-rhodamine cleavage fluorescence. inhibition, % at 20 µM. P09936
A number is an active result; 0 = inactive. No stated cut-off is given here; in the data, active means inhibition above about 30%; inactive means the rest.

SMILES	USP7 block	USP10 block	USP8 block	UCHL1 inh
COC(=O)COc1ccc(/C=N/NC(=O)c2ccc(CN3CCc4ccccc4C3)cc2)cc1	0	0	36	0
O=C(CCCC(=O)c1ccccc1)Nc1ccc(F)cc1Cl	0	0	35.1	0
CC1(C)CC2CC(C)(CN2Cc2c(O)ccc3ccccc23)C1 (stereo unspecified)	0	0	87	0
O=S(=O)(Cc1ccccc1)N1CC2(CCN(Cc3ccc(O)cc3)CC2)C1	0	0	0	0
CCS(=O)(=O)N1Cc2ccccc2CC1C(=O)Nc1nc2ccccc2s1 (stereo unspecified)	0	0	32	0
COC(=O)CCCNC(=O)C1c2ccccc2C(=O)N(Cc2ccccc2)C12CCCC2 (stereo unspecified)	0	0	45	0
COc1ccc(-c2csc3ncnc(NCc4ccccn4)c23)cc1	0	0	0	0
Cc1ccccc1CN1C[C@H]2CN(C(=O)c3cscn3)C[C@H]21	0	0	0	0
COC(=O)c1cc2c(ccn2-c2ccc(F)cc2)n1CC(=O)N(C1CCCCC1)C1CCCCC1	0	0	0	0
CCn1c(=O)n(CC(=O)c2ccc(Cl)cc2)c2c(C(N)=O)nc(-c3ccco3)nc21	40	0	49	0
Cc1ccc(-c2cn(CC(=O)N3CCN(c4ccccn4)CC3)c(=O)o2)cc1	0	0	0	0
O=C(c1ccncc1)N1CCC2(CC1)CC1(CO2)Nc2ccccc2-n2cccc21 (stereo unspecified)	0	0	71	0
COc1cccc(NC(=O)c2ccccc2NC(=O)Cc2ccccc2OC)c1	0	0	0	0
Cc1ccc(C(=O)Nc2cc3c4c(c2)CC(=O)N4CCC3)cc1C	0	0	30	0
CCn1cc(S(=O)(=O)N2CCCC2c2nnc(-c3nccc4ccccc34)o2)c(C)n1 (stereo unspecified)	0	0	0	0
COc1ccccc1OCc1nnc(SCC(=O)c2ccc(F)cc2)n1C	0	0	0	0
COc1cccc(N2CCN(c3ccc4nnc(CCC(=O)NCCC5=CCCCC5)n4n3)CC2)c1	0	0	69	0
Cc1ccc(Nc2nc3c(S(=O)(=O)c4ccccc4)nnn3c3ccccc23)c(C)c1	0	0	69.9	0
Cc1ccc(-c2c(Nc3ccccc3N3CCN(C)CC3)c(=O)c2=O)cc1	0	0	0	0
Cc1nn(-c2ccccc2)c2nc(C(F)(F)F)[nH]c(=O)c12	0	0	0	0
CC1CCCN(C(=O)c2cn(-c3ccc(S(=O)(=O)N4CCCC(C)C4)cn3)cn2)C1 (stereo unspecified)	0	0	0	0
COc1ccc(NC(=O)CC(=O)c2ccc([N+](=O)[O-])cc2)cc1S(=O)(=O)Nc1ccc(Br)cc1	0	53	72	0
O=C(O)c1c(CNCc2cccnc2)c2ccccc2n1Cc1ccccc1F	0	0	0	0

High-throughput results: PubChem BioAssay, Buhrlage Lab, Dana-Farber Cancer Institute and Novartis Institutes for BioMedical Research (Cambridge, Mass)
